According to PubChem BioAssay (Tox21):
Values joined by “and” are separate entries in the source; they are usually repeats but may differ in a detail not shown here. Equal values may be shown once. Inconclusive results are not listed. More than one record can exist for a structure, and the calls need not agree. Active and inactive are the calls of the source. Calls follow the shape of the dose curve; as a rule, active = well fitted curve in the direction sought with a large enough effect in the repeat runs; inconclusive = weak or mixed curves; inactive = no such curve, though single readings can be large; an effect the other way counts as inactive or inconclusive.

Columns and labels:
[1] = A CellTox Green Cytotoxicity Assay to monitor cytotoxicity in HEK293 cells - 32 hour (AID 1224881); also: nearly all actives have a fitted effect of over 40% in size; also: potency is read from the fitted curve at half-maximal effect
Procedure, shortened: (§1)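 Read-out: fluorescence of a cell-impermeant cyanine dye staining DNA of dead cells, proportional to cytotoxicity. HEK293, 600 cells/well with reagent, compound (23 nL DMSO) added after 5 h; reads at 0, 8, 16, 24, 32, 40 h.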

[2] = A CellTox Green Cytotoxicity Assay to monitor cytotoxicity in HepG2 cells - 0 hour (AID 1224882); also: nearly all actives have a fitted effect of over 35% in size; also: potency is read from the fitted curve at half-maximal effect
Procedure, shortened: (§2)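 HepG2, 600 cells/well premixed w/ CellTox Green; 5 h settle, 37 C/5% CO2; pintool cpd add (DMSO); 37 C, 40 h; fluorescence read at 0, 8, 16, 24, 32, 40 h.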

[3] = A CellTox Green Cytotoxicity Assay to monitor cytotoxicity in HepG2 cells - 32 hour (AID 1224883); also: nearly all actives have a fitted effect of over 50% in size; also: potency is read from the fitted curve at half-maximal effect
Procedure, shortened: as §2

[4] = A CellTox Green Cytotoxicity Assay to monitor cytotoxicity in HEK293 cells - 8 hour (AID 1224884); also: nearly all actives have a fitted effect of over 35% in size
Procedure, shortened: as §1

[5] = qHTS RealTime-Glo MT Cell Viability Assay in HepG2 cells - 16 hour (AID 1224885); also: nearly all actives have a fitted effect of over 50% in size
Procedure, shortened: (§3)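 qHTS, HepG2, 600 cells/well, RealTime-Glo (NanoLuc + prosubstrate) added with cells; 5 h preincubation; DMSO compound addition; 37 C; luminescence at 0/8/16/24/32/40 h.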

[6] = qHTS RealTime-Glo MT Cell Viability Assay in HEK293 cells - 8 hour (AID 1224887); also: nearly all actives have a fitted effect of over 50% in size; also: potency is read from the fitted curve at half-maximal effect; as to activity change, negative = cytotoxicity: top concentration of the series differs between compounds
Procedure, shortened: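 Luminescence readout at each listed time point; HEK293, 600 cells/well, RealTime-Glo MT reagent added with cells; compounds pinned (23 nL in DMSO) after 5 h at 37 C; continuous culture at 37 C.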

[7] = A CellTox Green Cytotoxicity Assay to monitor cytotoxicity in HEK293 cells - 16 hour (AID 1224888); also: nearly all actives have a fitted effect of over 35% in size
Procedure, shortened: as §1

[8] = qHTS RealTime-Glo MT Cell Viability Assay in HepG2 cells - 0 hour (AID 1224889); also: nearly all actives have a fitted effect of over 50% in size; also: potency is read from the fitted curve at half-maximal effect
Procedure, shortened: as §3

[9] = A CellTox Green Cytotoxicity Assay to monitor cytotoxicity in HepG2 cells - 8 hour (AID 1224890); also: nearly all actives have a fitted effect of over 45% in size; also: potency is read from the fitted curve at half-maximal effect
Procedure, shortened: as §2

[10] = qHTS RealTime-Glo MT Cell Viability Assay in HEK293 cells - 24 hour (AID 1224886); also: nearly all actives have a fitted effect of over 50% in size; also: potency is read from the fitted curve at half-maximal effect; as to activity change, negative = cytotoxicity: top concentration of the series differs between compounds
Procedure, shortened: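 Assay medium contained NanoLuc luciferase plus cell-permeant prosubstrate, added with HEK293 cells at 600 cells/well. After 5 h at 37 C/5% CO2 compounds were added; plates stayed at 37 C for 40 h with serial luminescence reads.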
% is scaled to controls: 0 for no effect and ±100 for the full control effect.

O=C1CCc2cc(OCCCCc3nnnn3C3CCCCC3)ccc2N1
inactive: Potency [1] | Potency [2] | Potency [3] | Potency [4] | Potency [5] | Potency [6] | Potency [7] | Potency [8] | Potency [9]

COC1=C(OC)C(=O)C(CCCCCCCCCCO)=C(C)C1=O
active: Potency [10] 4.25 µM | Potency [6] 1.69 µM
inactive: Potency [1] | Potency [2] | Potency [3] | Potency [4] | Potency [7] | Potency [8] | Potency [9]

CC(CCc1ccccc1)NCC(O)c1ccc(O)c(C(N)=O)c1 (stereo not drawn)
inactive: Potency [1] | Potency [2] | Potency [3] | Potency [4] | Potency [10] | Potency [6] | Potency [7] | Potency [8] | Potency [9]

O=[N+]([O-])c1ccc(O)cc1C(F)(F)F
inactive: Potency [1] | Potency [2] | Potency [3] | Potency [4] | Potency [5] | Potency [7] | Potency [8] | Potency [9]

CCCC1CCC(=O)CC1
inactive: Potency [1] | Potency [2] | Potency [3] | Potency [4] | Potency [5] | Potency [10] | Potency [7] | Potency [9]

O=c1[nH]c2ccccc2n1CCCN1CCN(C(c2ccccc2)c2ccccc2)CC1
inactive: Potency [1] | Potency [2] | Potency [4] | Potency [7] | Potency [8]
active: Potency [3] 23.9 µM | Potency [10] 19 µM | Potency [6] 21.3 µM

O=C(O)Cc1ccccc1Nc1c(Cl)cccc1Cl
inactive: Potency [1] | Potency [2] | Potency [3] | Potency [4] | Potency [5] | Potency [10] | Potency [7] | Potency [8] | Potency [9]

OC/C=C/CO
inactive: Potency [1] | Potency [2] | Potency [3] | Potency [4] | Potency [10] | Potency [6] | Potency [7] | Potency [8] | Potency [9]

COC(=O)Nc1nc2ccc(C(=O)c3ccccc3)cc2[nH]1
inactive: Potency [1] | Potency [2] | Potency [3] | Potency [4] | Potency [5] | Potency [7] | Potency [8] | Potency [9]

Cc1ccc(N/N=c2\c(=O)cc/c(=N\Nc3ccc(S(=O)(=O)O)cc3)c2=O)c(C)c1
inactive: Potency [1] | Potency [2] | Potency [3] | Potency [4] | Potency [5] | Potency [10] | Potency [7] | Potency [9]

C[C@@H](O)[C@H](N)C(=O)O
inactive: cytotoxicity increase [1] -5.17% [at 15.8 µM] | cytotoxicity [2] 7.45% [at 15.8 µM] | cytotoxicity increase [3] 4.24% [at 15.8 µM] | cytotoxicity increase [4] -5.26% [at 15.8 µM] | activity change, negative = cytotoxic [5] -0.0796% [at 15.8 µM] | activity change, negative = cytotoxicity [10] 0.683% [at 15.8 µM] | activity change [7] -2.81% [at 15.8 µM, stronger effect = higher value] | cytotoxicity increase [9] 6.73% [at 15.8 µM]

CC(C(=O)O)c1ccc2c(c1)[nH]c1ccc(Cl)cc12 (stereo not drawn)
inactive: Potency [1] | Potency [2] | Potency [3] | Potency [4] | Potency [10] | Potency [6] | Potency [7] | Potency [8] | Potency [9]

CCc1cccc(CC)c1NC(=O)CN(CC(=O)O)CC(=O)O
inactive: Potency [1] | Potency [2] | Potency [3] | Potency [4] | Potency [10] | Potency [6] | Potency [7] | Potency [8] | Potency [9]

CN(C)CCN1CCN(c2cccc(Cl)c2)C1=O
inactive: Potency [1] | Potency [2] | Potency [3] | Potency [4] | Potency [5] | Potency [7] | Potency [8] | Potency [9]

Cc1c2ccccc2c(C)c2c1ccc1ccccc12
inactive: Potency [2] | Potency [3] | Potency [4] | Potency [5] | Potency [7] | Potency [9]
active: Potency [1] 43.6 µM | Potency [10] 43.2 µM and 21.9 µM

CCCCC(CC)COC(=O)CCCCC(=O)OCc1ccccc1 (stereo not drawn)
inactive: Potency [1] | Potency [2] | Potency [3] | Potency [4] | Potency [10] | Potency [6] | Potency [7] | Potency [8] | Potency [9]

c1ccc(SSc2ccccc2)cc1
inactive: Potency [1] | Potency [2] | Potency [3] | Potency [4] | Potency [10] | Potency [6] | Potency [7] | Potency [8] | Potency [9]

CC[N+](CC)(CC)CCOC(=O)C(C1CCCC1)C1CCCC1
inactive: Potency [1] | Potency [2] | Potency [3] | Potency [4] | Potency [5] | Potency [6] | Potency [7] | Potency [8] | Potency [9]

[Cl][Pt-2]([Cl])([Cl])[Cl]
inactive: Potency [1] | Potency [2] | Potency [3] | Potency [4] | Potency [5] | Potency [6] | Potency [7] | Potency [9]

CCCCCc1ccc(Cl)cc1
inactive: Potency [1] | Potency [2] | Potency [3] | Potency [4] | Potency [5] | Potency [6] | Potency [7] | Potency [8] | Potency [9]

CC(C)=CCC1=C(O)c2ccccc2C(=O)C1=O
inactive: Potency [1] | Potency [2] | Potency [3] | Potency [4] | Potency [5] | Potency [7] | Potency [8] | Potency [9]

S=c1nccc[nH]1
inactive: Potency [1] | Potency [2] | Potency [3] | Potency [4] | Potency [10] | Potency [6] | Potency [7] | Potency [8] | Potency [9]

COC(=O)c1ccccc1OC
inactive: Potency [1] | Potency [2] | Potency [3] | Potency [4] | Potency [5] | Potency [10] | Potency [8] | Potency [9]

C=Cc1cccc(C)c1
inactive: Potency [1] | Potency [2] | Potency [3] | Potency [4] | Potency [10] | Potency [6] | Potency [7] | Potency [8] | Potency [9]

CCC(CC)C(C)CCOC(C)=O (stereo not drawn)
inactive: Potency [1] | Potency [2] | Potency [3] | Potency [4] | Potency [5] | Potency [10] | Potency [7] | Potency [8] | Potency [9]

CCC(=O)OC(=O)CC
inactive: Potency [1] | Potency [2] | Potency [3] | Potency [4] | Potency [10] | Potency [6] | Potency [7] | Potency [8] | Potency [9]

Cc1ccc(-c2ccccc2)cc1
active: Potency [3] 43.6 µM | Potency [9] 49 µM
inactive: Potency [1] | Potency [2] | Potency [4] | Potency [5] | Potency [6] | Potency [7] | Potency [8]

O=C(Oc1ccccc1)Oc1ccccc1
inactive: Potency [1] | Potency [2] | Potency [3] | Potency [4] | Potency [10] | Potency [6] | Potency [7] | Potency [8] | Potency [9]

COc1cc(/C=C/c2ccccc2)oc(=O)c1
inactive: Potency [1] | Potency [2] | Potency [3] | Potency [4] | Potency [5] | Potency [6] | Potency [7] | Potency [9]

CCCNCCC
inactive: Potency [1] | Potency [2] | Potency [3] | Potency [4] | Potency [5] | Potency [10] | Potency [7] | Potency [8] | Potency [9]

CCCCCCCCCCCCOC(=O)c1ccc(O)cc1
inactive: Potency [1] | Potency [2] | Potency [3] | Potency [4] | Potency [5] | Potency [7] | Potency [9]

Nc1ccc(Oc2ccc(Cl)cc2)cc1
inactive: Potency [1] | Potency [2] | Potency [3] | Potency [4] | Potency [5] | Potency [7] | Potency [8] | Potency [9]
active: Potency [10] 24 µM

COc1cc(C)ccc1O
inactive: Potency [1] | Potency [2] | Potency [3] | Potency [4] | Potency [5] | Potency [10] | Potency [7] | Potency [8] | Potency [9]

CCOC(=O)NNc1ccc(N(CC)CC(C)O)nn1 (stereo not drawn)
inactive: Potency [1] | Potency [2] | Potency [3] | Potency [4] | Potency [5] | Potency [10] | Potency [7] | Potency [9]

O=c1[nH]c(=O)n([C@H]2C[C@H](O)[C@@H](CO)O2)cc1F
active: Potency [2] 5.35 µM | Potency [3] 6.01 µM | Potency [9] 6.01 µM
inactive: Potency [1] | Potency [4] | Potency [5] | Potency [6] | Potency [7] | Potency [8]

CCN(CC)c1ccc2c(-c3ccc(S(=O)(=O)O)cc3S(=O)(=O)[O-])c3ccc(=[N+](CC)CC)cc-3oc2c1
inactive: Potency [1] | Potency [2] | Potency [3] | Potency [4] | Potency [5] | Potency [10] | Potency [7] | Potency [8] | Potency [9]

COc1ccc(-c2coc3cc(O)ccc3c2=O)cc1
inactive: Potency [1] | Potency [2] | Potency [3] | Potency [4] | Potency [5] | Potency [10] | Potency [9]

Oc1c(I)cc(Cl)c2cccnc12
inactive: Potency [2] | Potency [3] | Potency [4] | Potency [6] | Potency [7] | Potency [8] | Potency [9]
34.6 µM (active) and inactive: Potency [10]
10.9 µM (active) and inactive: Potency [1]

CCCC(=O)OC(C)(C)Cc1ccccc1
inactive: Potency [1] | Potency [2] | Potency [4] | Potency [5] | Potency [10] | Potency [6] | Potency [7] | Potency [8] | Potency [9]

CC(=O)[C@H]1CC[C@H]2[C@@H]3CCC4=CC(=O)CC[C@]4(C)[C@H]3CC[C@]12C
inactive: Potency [2] | Potency [4] | Potency [7] | Potency [9]
active: Potency [1] 24.4 µM and 34.7 µM | Potency [3] 49 µM | Potency [10] 15.4 µM and 17.4 µM | Potency [8] 6.88 µM and 5.49 µM

CN1CCN2c3ccccc3Cc3ccccc3C2C1 (stereo not drawn)
inactive: Potency [1] | Potency [2] | Potency [4] | Potency [5] | Potency [10] | Potency [7] | Potency [9]

CC1(C)CC(O)CC(C)(C)N1
inactive: Potency [1] | Potency [2] | Potency [3] | Potency [4] | Potency [10] | Potency [6] | Potency [7] | Potency [8] | Potency [9]
